# A selection: hits, their analogues and other compounds. The true share with any hit is near 12%.
# BAZ2B inh = inhibitors of human BAZ2B bromodomain; AlphaScreen BAZ2B-H3K14Ac peptide displacement; Q9UIF8; Potency, µM (top dose mostly 114 µM), actives largely listed as inhibitors; AID 504333; 360,000 tested, 4.4% active; further: nearly all actives have a fitted effect of over 60% in size
#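 Multi-concentration screen (max 110 uM) measuring displacement of acetylated histone H3 peptide from BAZ2B by AlphaScreen, using 50 nM protein, 50 nM peptide and 10 ug/mL streptavidin donor plus Ni-chelate acceptor beads.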
# G9a inh = blocks human histone lysine methyltransferase G9a. AID 504332. Potency, µM (series often up to 102 µM), most hits filed as inhibitors. G9a H3K9 monomethylation, AlphaScreen, 2 h. Q96KQ7. 350,000 tested, 8.8% active; further: nearly all actives have a fitted effect of over 75% in size
#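 G9a (20 nM) was preincubated 15 min with compound, then reacted 2 h at room temperature with 500 nM biotin-H3K9 peptide and 20 µM SAM. Monomethyl-H3K9 detected by AlphaScreen using anti-H3K9me1 antibody.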
# PI5P4Ka inh = blocks human PI5P4K alpha kinase activity; P48426; max response, %; 330,000 tested, 1.2% active; PI5P4Kalpha enzyme, ADP-Glo luminescence, 60 min; stronger effect = lower value; active means max response of -50% or lower; inconclusive means between -30% and -50%; inactive means -30% or higher; further: value at the top dose of about 77 µM
# Target sequence (P48426 whole entry, looked up): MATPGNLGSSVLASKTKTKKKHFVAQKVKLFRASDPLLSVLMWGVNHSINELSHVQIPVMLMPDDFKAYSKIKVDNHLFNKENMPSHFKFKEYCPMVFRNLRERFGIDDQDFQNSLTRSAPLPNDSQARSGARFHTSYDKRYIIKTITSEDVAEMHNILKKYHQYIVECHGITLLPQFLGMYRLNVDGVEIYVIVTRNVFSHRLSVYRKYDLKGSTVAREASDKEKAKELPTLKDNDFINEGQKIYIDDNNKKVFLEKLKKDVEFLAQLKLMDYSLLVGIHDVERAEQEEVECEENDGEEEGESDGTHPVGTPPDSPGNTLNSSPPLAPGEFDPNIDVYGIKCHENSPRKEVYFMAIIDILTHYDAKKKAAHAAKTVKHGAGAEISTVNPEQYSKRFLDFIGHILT
#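 ADP-Glo luminescence end-point read after a 60 min room-temperature kinase reaction of PI5P4Kalpha plus substrate, initiated with ATP at 5 microM final. Buffer: 0.038 M HEPES pH 7.4, EGTA, 0.1% CHAPS, 5% DMSO.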
# PLK1 PBD inh = inhibitors of human PLK1 polo-box domain binding; Plk1 PBD binding of FITC phosphopeptide, fluorescence polarization; Potency, µM, hits mostly inhibitors; 360,000 tested, 2.8% active; further: series mostly up to about 57 µM; nearly all actives have a fitted effect of over 65% in size
# HP1b binding inh = blocks HP1-beta chromodomain binding to methylated histone tails | AlphaScreen HP1-beta / biotin-H3K9me3 peptide binding | Potency, µM (titrated, usually from 114 µM), most hits filed as inhibitors | AID 540317 | P83916 | 390,000 tested, 0.56% active; further: nearly all actives have a fitted effect of over 70% in size
# Target sequence (P83916 whole entry, looked up): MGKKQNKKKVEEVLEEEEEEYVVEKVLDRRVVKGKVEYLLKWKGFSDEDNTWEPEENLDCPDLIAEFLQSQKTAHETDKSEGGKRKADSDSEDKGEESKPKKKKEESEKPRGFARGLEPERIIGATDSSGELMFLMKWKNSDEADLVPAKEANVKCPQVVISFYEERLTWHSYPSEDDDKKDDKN
#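 Compound inhibition of the preformed complex between 50 nM HP1-beta and 50 nM biotinylated H3K9me3 peptide was read by AlphaScreen. Buffer was PBS pH 7.4 with 0.01% Tween-20. Incubations ran 30 min at room temperature, with 10 ug/mL donor/acceptor beads.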
# JMJD2A Tudor = JMJD2A Tudor domain (human) inhibition. O75164. AlphaScreen JMJD2A-Tudor / H3K4me3 peptide binding. Potency, µM (series often up to 114 µM), hits mostly inhibitors. 390,000 tested, 4.4% active. AID 504339; further: nearly all actives have a fitted effect of over 50% in size
# Numbers stand for hits; i = inactive; ? = inconclusive; nt = no result given; ! = not confirmed by another sample; [ ] = another dose, or the depositor's remark. Unless noted, the call rests on the fitted dose curve; in most records, active means well fitted curve in the direction sought with a large enough effect; inconclusive means small, poorly fitted or top-dose-only effect, or another doubt; inactive means no such curve, though single readings can be large; an effect the other way counts as inactive or inconclusive.
SMILES,BAZ2B inh,G9a inh,PI5P4Ka inh,PLK1 PBD inh,HP1b binding inh,JMJD2A Tudor
Cn1c(Cn2c(=O)sc3ccccc32)nnc1SCC(=O)NC1CCCC1,i,i,i,24µM,i,i
CC(=O)NN(O)C1N(C)C(=O)N(Cc2ccccc2)C1(C)C (stereo not given),nt,nt,i,i,i,i
CCOc1ccccc1NC(=S)Nn1cnnc1,?,1.78µM,?,2.38µM,?,50.1µM
COc1ncnc2c1ncn2CCCN(CCCc1ccccc1)CCCn1cnc2c(OC)ncnc21,nt,nt,i,i,nt,nt
COCC(=O)Nc1nnc(SCC(=O)N2CCCCC2)s1,i,?,i,i,i,i
N#C/C(=N\Nc1ccc([N+](=O)[O-])cc1)C(=N)N1CCOCC1,i,nt,i,i,i,i
CC(=O)Nc1ccc(Nc2nc(C)nc3c2oc2ccccc23)cc1,i,i[12.7 µM],i,i,i,i
CCN(C(=O)CN1C(=O)NC2(CCc3ccccc32)C1=O)C1CCCCC1 (stereo not given),i,45µM,i,i,i,i
Cc1cccc(C(=O)Oc2ccc(/C=N/O)cc2)c1,i,10µM,nt,i,i,i
Cc1ccc(C)c(SCC(=O)Nc2cccc(S(=O)(=O)NC3=NCCCCC3)c2)c1,i,i,i,i,i,i
CCOC(=O)C(=O)NNc1ccccc1C,i,i,i,i,i,i
Cc1ccc(OCc2nnc(SCC(=O)Nc3ccccc3C(C)C)o2)cc1,i,i,nt,nt,i,i
CC(C)C[C@@H]1Cc2[nH][nH]c(=O)c2[C@H](C(C)C)O1,nt,nt,i,i,nt,nt
COC(=O)C(NC(=O)c1ccccc1)(Nc1nccs1)C(F)(F)F (stereo not given),i,i,i,i,i,i
O=C(CNCc1cccs1)Nc1ccc(N2CCCCCC2)cc1,22µM,8.9µM,i,i,25µM,22µM
CN(C)c1ccc(N2C(=O)CC(Sc3ccccc3C(=O)O)C2=O)cc1 (stereo not given),?,1.41µM,i,i,i,?
COc1cc(OC)cc(C(=O)Nc2nnc(NC(=S)Nc3ccccc3)s2)c1,i,i,-55,i,i,i
Cc1cc(-c2ccc(S(=O)(=O)Nc3ccc(Cl)cc3C)cc2)on1,i,?,nt,nt,i,i
O=[N+]([O-])c1ccc(Cl)cc1Sc1cccc2cccnc12,i,i,i,i,i,i
CC(=O)NCCNC(=O)c1ccc2c(=O)n(CCc3ccccc3)c(=O)[nH]c2c1,i,i,nt,nt,i,i
COc1cc2c(cc1OC)CN(c1nc(CN3CCCC3)nc3sc(C)c(C)c13)CC2,79µM,35µM,i,i,i,?
NC1=NC(=O)C(=Cc2ccccc2)S1,nt,nt,i,i,i,i
COc1ccc(N2CCN(S(=O)(=O)c3ccc4c(c3)CC(C)N4C(C)=O)CC2)cc1 (stereo not given),i,?,nt,nt,i,i
Cc1ccc(S(=O)(=O)N2CN(CC3CCCO3)c3nc4ccccc4nc32)cc1 (stereo not given),i,28.2µM,i,i,i,i
COc1ccccc1COCC(O)CNCCc1ccc(C(F)(F)F)cc1 (stereo not given),25µM,4µM,i,i,i,79µM
SMILES,BAZ2B inh,G9a inh,PI5P4Ka inh,PLK1 PBD inh,HP1b binding inh,JMJD2A Tudor
Cc1ccc(NC(=O)CN(C)CC(=O)Nc2ccc(N3CCOCC3)cc2)cc1F,18µM,i,i,i,?,7.9µM
Cc1c(Cl)cccc1NC(=O)N1CCN(Cc2cc(=O)n3nc(-c4ccccc4F)sc3n2)CC1,i,i,nt,nt,i,i
Cc1c(NC(=O)COC(=O)c2c3c(nc4ccccc24)CCCC3)c(=O)n(-c2ccccc2)n1C,i,i,i,i,i,i
CCn1cc(/C=C(\NC(=O)c2ccc(OC)c(OC)c2)C(=O)N2CCOCC2)c2ccccc21,?,?,i,27µM,i,?
CN(C)c1ccc(NC(=S)Nc2ccc3c(c2)c(=O)n(C)n3-c2ccc(C(C)(C)C)cc2)cc1,nt,nt,?,26.7µM,nt,nt
N#Cc1ccc(CN2CC[C@@]3(CCCN(C(=O)c4ccncc4)C3)C2)cc1,nt,i[12.7 µM],nt,nt,nt,nt
O=C(Nc1ccc(C(F)(F)F)cc1)C1(c2cccs2)CCOCC1,i,i,nt,nt,i,i
Cc1cc2c(s1)c1cnn(Cc3ccc(Cl)cc3)c(=O)c1n2C,nt,nt,nt,nt,nt,45µM
O=S(=O)(Nc1ccc2c(c1)OCCO2)c1c(F)cccc1F,i,40µM,i,i,i,i
Cc1ccccc1C1CC(=O)Oc2cc(C)c(Br)c(C)c21 (stereo not given),nt,i,nt,nt,nt,nt
COc1ccc(CCNC(=O)C/C(C)=N/NC(=O)c2ccc([N+](=O)[O-])cc2Cl)cc1OC,i,i,i,i,i,i
CCCNC(=O)c1cnc(Sc2ncc(C(F)(F)F)cc2Cl)n1C,50.1µM,i,i,i,i,i
CN1c2ccccc2C(C)(C)C12CCCC(=O)N2 (stereo not given),50.1µM,8.91µM,i,i,i,?
NS(=O)(=O)c1ccc(CCNCC(=O)NCc2ccccc2Cl)cc1,50.1µM,i,i,i,i,28.2µM
O=C(COC(=O)CNC(=O)c1ccccc1)Nc1nnc(-c2ccccc2)o1,?,44.7µM,i,i,i,?
Cc1ccc2c(c1)N(CCC(=O)NC1CCCCC1)C(=O)CO2,i,i,i,i,i,i
CCCCCCCCCCCC(=O)OCC(O)C1OCC(O)C1O (stereo not given),nt,i[12.7 µM],nt,nt,nt,nt
CCOc1ccccc1NC(=O)C(OC(=O)C1CC1)c1ccccc1 (stereo not given),i,i,?,i,i,i
COc1ccc(-n2c(Cc3cc(=O)[nH]c(=O)[nH]3)nnc2SCC(=O)N2CCC(C)CC2)cc1,i,?,i,i,i,i
O=C(NC(=S)N1CCCCC1)c1csc([N+](=O)[O-])c1,i,25µM,i,?,i,i
COC(=O)C1=CN(c2ccc(Oc3ccccc3)cc2)C(N)=C(C#N)C1c1ccccc1 (stereo not given),nt,nt,?,i,nt,nt
C=CCn1c(-c2csc3ccccc23)n[nH]c1=S,i,?,nt,i,i,18µM
CCNc1ncc2nc(-c3ccc(F)cc3)c(=O)n(Cc3ccc(F)cc3)c2n1,nt,i[0.501 µM],nt,nt,nt,nt
O=[N+]([O-])c1ccc2[nH]c(=S)[nH]c2c1,nt,nt,i,26.7µM,i,i
CCOc1ccc(NC(=O)CC(NCc2ccccn2)C(=O)O)cc1 (stereo not given),1.4µM,?,i,i,i,11µM
CCOC(=O)c1c(NC(=O)c2cc(-c3ccc(Br)cc3)on2)sc(C(C)=O)c1C,i,i,nt,nt,i,i
N#CC(=C=[N-])c1nc2ccccc2nc1-[n+]1ccccc1,i,?,i,26.7µM!,i,i
Clc1ccc(/C=C/c2nc3ccccc3[nH]2)c(Cl)c1,i,i,i,i,i,i

# Compound activity (PubChem BioAssay)
